High-throughput results as filed in PubChem.
Rows were chosen to be rich in hits. Some 2% of all compounds tested hit in one or more screens of this group.
M4 antag = antagonists of human muscarinic M4 receptor (CHRM4). inhibition, % at 3 µM. 360,000 tested, 0.73% active. AID 624125. P08173. CHO-hM4 cells, ACh EC80, Fluo-8 calcium fluorescence;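 active = inhibition above its plate's cutoff, the mean inhibition of sample wells plus 3 SD, cut at about 27% in these data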;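 also: 0% = acetylcholine EC80 with DMSO and 100% = DMSO without agonist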
Target sequence (P08173 whole entry, looked up): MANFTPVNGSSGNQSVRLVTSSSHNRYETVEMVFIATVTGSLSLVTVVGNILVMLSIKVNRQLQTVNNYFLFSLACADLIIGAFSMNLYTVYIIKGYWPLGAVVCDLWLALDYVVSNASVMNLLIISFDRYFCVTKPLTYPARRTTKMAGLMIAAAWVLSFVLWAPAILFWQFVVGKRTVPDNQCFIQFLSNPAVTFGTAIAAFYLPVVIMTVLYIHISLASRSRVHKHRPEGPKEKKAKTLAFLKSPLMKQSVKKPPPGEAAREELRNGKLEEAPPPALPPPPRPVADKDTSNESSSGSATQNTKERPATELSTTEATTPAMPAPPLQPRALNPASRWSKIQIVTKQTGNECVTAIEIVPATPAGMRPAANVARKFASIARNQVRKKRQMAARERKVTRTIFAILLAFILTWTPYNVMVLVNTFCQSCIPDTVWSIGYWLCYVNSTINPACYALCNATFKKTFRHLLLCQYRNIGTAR
M4 ag = CHRM4 agonism in calcium assay; activation, % at 3 µM; 360,000 tested, 0.14% active; P08173; CHO-K1 hM4/Gqi5, Fluo-8 calcium fluorescence; vehicle 0%, full acetylcholine response 100%; AID 624127;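 active = activation above the run mean over all test wells plus 3 SD, cut at about 32% in these data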;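 also: peak over basal fluorescence ratio per well then scaled between controls; 0% = DMSO wells and 100% = acetylcholine at EC100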
CHRM4 PAM = CHRM4 positive allosteric modulation. P08173. CHO-K1 hM4/Gqi5, Fluo-8 calcium fluorescence, ACh EC20; 0% = ACh EC20, 100% = maximal ACh. activation, % at 3 µM. 360,000 tested, 0.4% active;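 active = activation above its plate's cutoff, the mean activation of sample wells plus 3 SD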
CHO-K1 Ca PAM = nonselective activator or artifact in parental CHO-K1 calcium assay; ATP EC20, Fluo-8 calcium fluorescence; 0% at ATP EC20, 100% at ATP max; activation, % at 3 µM; 360,000 tested, 0.02% active;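 active = activation above the run cutoff, the mean activation of all test compounds plus 3 SD, cut at about 40% in these data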;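 also: peak over basal fluorescence ratio in a 140 s read after ATP addition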
M1 ag parental = M1 agonist counterscreen hit in parental CHO-K1 cells; Fluo-8 calcium fluorescence; scaled to maximal ATP response, vehicle zero; activation, % at 3 µM; 360,000 tested, 0.48% active; in the data active = activation above about 15%;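 also: untransfected CHO-K1 host cells lacking M1 receptor as counterscreen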
CHO-K1 Ca antag = nonselective inhibitor or artifact in parental CHO-K1 cells; ATP-induced calcium, Fluo-8 fluorescence; inhibition, % at 3 µM; 360,000 tested, 0.6% active;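 active = inhibition above a per-plate cutoff, the plate's mean sample inhibition plus 3 SD, cut at about 24% in these data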;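 also: 0% = DMSO plus EC80 ATP and 100% = DMSO alone without ATP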
The depositor's hits bear a star.

SMILES | M4 antag | M4 ag | CHRM4 PAM | CHO-K1 Ca PAM | M1 ag parental | CHO-K1 Ca antag
Cc1cc(C)n2nc(SCc3nnc(SCCCCl)o3)nc2n1 | 32.0* | 2.2 | -14.0 | 1.1 | 1.5 | -11.8
C[C@@]12C(=O)Nc3ccc(F)cc3C(=O)N1[C@H]1c3ccccc3OC[C@@H]1[C@@H]2c1ccccc1 | 89.1* | 0.2 | -15.2 | 11.7 | 1.0 | -7.3
COc1ccc(N2C(=S)NC3CS(=O)(=O)CC32)cc1 (centres undefined) | 27.9* | 0.2 | -26.2 | 19.3 | 0.2 | -6.6
COC(=O)C1=C(C)N(Cc2ccccc2)C(=NCc2ccccc2)N[C@H]1c1cccc(C(F)(F)F)c1 | 20.9 | 10.6 | -0.9 | 1.5 | 20.6* | 15.9
Cc1cc(NC(=O)CSCC(=O)Nc2ccc(Cl)c(C(F)(F)F)c2)no1 | -5.0 | 3.6 | 0.3 | -5.3 | 2.9 | -7.7
O=C1NC[C@H](CCCCN2C[C@@H](Cc3ccccc3)N(CC3CCCCC3)C(=O)C2=O)N(CCC2CCCCC2)C1=O | 14.1 | 15.2 | -6.8 | 5.7 | 26.3* | -15.9
CN(C)c1ccc(NC2=C(Cl)C(=O)c3ccccc3C2=O)cc1 | 36.5* | -1.7 | -14.0 | -3.5 | -1.0 | 22.9
O=C(CSc1nnc(SCc2ccccc2)s1)NNC(=S)Nc1ccccc1 | 5.3 | 1.7 | -8.3 | -15.8 | 0.2 | 28.8*
O=C(NNC(=O)c1ccccc1O)c1ccc(Cl)c(S(=O)(=O)N2CCCCC2)c1 | 5.3 | 11.8 | -4.6 | -20.8 | 5.0 | 15.6
CC(=O)c1sc(NC(=O)C=C(C)C)nc1C | -6.0 | 0.4 | 11.6 | 19.7 | 0.2 | -3.4
O=C(C1CCCO1)N1CCN(C(c2ccccc2)c2ccccc2)CC1 (centres undefined) | 1.7 | 0.3 | -6.9 | -0.7 | 0.1 | -19.1
O=C(Nc1cccc(C(F)(F)F)c1)C1Cc2c(-c3ccc(Cl)cc3)ccnc2O1 (centres undefined) | -36.6 | 1.4 | 16.7* | 9.3 | 1.3 | -19.0
CCC(Sc1nc(N)cc(=O)[nH]1)C(=O)Nc1cc(C)on1 (centres undefined) | -14.2 | 2.2 | 25.8* | 15.3 | 0.1 | -7.5
CCCCCCCCCCCCCCCC[N+](C)(C)CCl | 35.4* | 2.3 | -10.2 | 18.1 | 0.1 | -13.1
O=C(NCCN1CCOCC1)C1CCC(=O)N1Cc1ccccc1Cl (centres undefined) | 5.2 | -0.1 | 6.4 | 18.8 | 0.3 | -7.4
COc1ccccc1N1CCN(C(=O)Cn2c(=O)oc3cc(S(=O)(=O)N4CCCC4)ccc32)CC1 | -11.4 | 5.4 | 3.7 | 17.1 | 1.3 | 0.6
O=C(NC(c1ccc(-c2ccccc2)cc1)c1cnccn1)C1CCN(CCN2C(=O)c3ccccc3C2=O)CC1 (centres undefined) | 4.0 | 2.3 | -7.5 | -14.4 | 0.2 | 29.6*
COC(=O)c1ccc(N2CCN(S(=O)(=O)c3ccc4ccccc4c3)CC2)c([N+](=O)[O-])c1 | 21.7 | 5.8 | -10.4 | 1.9 | -0.1 | 27.7*
CC(Sc1nc(N)cc(=O)[nH]1)C(=O)Nc1cccc(Cl)c1 (centres undefined) | -1.4 | 0.4 | -3.0 | -13.5 | 0.1 | 14.5
COc1ccc(C2CC(c3cccs3)=NN2C(=O)CSc2nnnn2C)cc1OC (centres undefined) | 1.2 | 1.8 | -4.8 | 7.8 | 15.3* | 5.6
O=C(CCS(=O)(=O)c1cccs1)Nc1ccc(C(=O)NC2CCCC2)cc1 | 16.2 | 1.6 | 2.0 | 0.1 | 0.3 | -4.8
Cc1ccc(NC(=S)NNC(=O)CSc2nnc(-c3ccc(Cl)cc3)n2C2CCCCC2)cc1 | 3.6 | -0.7 | -3.5 | 20.7 | -0.1 | -10.1
COc1ccc(C(CNc2ccc(C(F)(F)F)cn2)N(C)C)cc1OC (centres undefined) | 0.2 | 1.6 | 1.1 | 6.7 | 3.1 | -8.3
CCCCn1c(=O)nc2n(-c3ccc(C)cc3)c3ccccc3cc-2c1=O | -11.8 | 0.1 | 4.8 | 11.2 | -0.1 | -4.2
CN(C)/C=C/C1=CC(=O)CC(C)(C)C1 | -5.3 | 1.0 | 1.4 | -18.3 | -0.9 | 23.9*
SMILES | M4 antag | M4 ag | CHRM4 PAM | CHO-K1 Ca PAM | M1 ag parental | CHO-K1 Ca antag
O=Nc1c(O)[nH]c2ccc(Cl)c(Cl)c12 | 3.3 | 5.4 | 2.4 | -5.5 | 0.4 | 3.9
COc1cccc(C(=O)NNC(=O)c2ccccc2-n2cccc2)c1 | -2.5 | 2.6 | -0.3 | -7.7 | 0.8 | 3.4
O=C1C(Cl)=C(Nc2ccc3cn[nH]c3c2)C(=O)c2ccccc21 | 39.1* | -2.4 | -14.6 | -5.0 | -2.6 | 19.6
C/C=C/c1ccc(OCC(=O)Nc2ccncc2)c(OC)c1 | 6.3 | 15.1 | -9.0 | -0.6 | 15.3* | 16.7
Cc1cccc(C(C)C)c1NC(=O)c1ccc(CN(c2ccccc2)S(=O)(=O)c2ccccc2)cc1 | -8.5 | 0.3 | 0.2 | -12.7 | -0.3 | 25.7*
CC(C)(C)c1ccc(NC(=O)N2CCCN(c3c(Cl)cncc3Cl)CC2)cc1 | 5.9 | 1.9 | -15.1 | 3.0 | 0.5 | 6.2
COc1ccc(Cl)cc1NC(=O)NC(C)c1ccncc1 (centres undefined) | 3.0 | 0.5 | 19.6 | -6.8 | -0.3 | 28.5*
COc1ccc(CNC(=O)Cn2nc(Cc3cccnc3)c3ccccc3c2=O)cc1 | -5.0 | 2.4 | 0.4 | 6.5 | 0.5 | 4.1
Cc1cc2oc(C(=O)NCc3ccccc3)cc(=O)c2cc1C | 98.0* | 0.7 | -18.5 | -11.6 | -0.5 | 13.3
COc1ccc(CCn2c(C)cc(C(=O)CSc3nnnn3-c3ccccc3)c2C)cc1 | 9.4 | -0.2 | 2.9 | -7.6 | -0.6 | 23.7*
Cc1ccc(C2NC(=S)NC3=C2C(=O)CCC3)cc1 (centres undefined) | -2.8 | 0.9 | -0.5 | 23.3 | 1.1 | -18.5
COc1ccc(CN(Cc2ccc(C(=O)O)cc2)C(=S)Nc2ccccc2C)cc1OC | 7.8 | 0.5 | 1.6 | 14.7 | 1.5 | -10.8
Cc1cc(C)nc(/N=C(\N)Nc2ccc(OCc3ccccc3)cc2)n1 | 97.6* | 111.3* | -28.1 | -11.8 | 90.7* | 89.2*
CCC(=O)OCCNc1cc(SCCC(=O)OC)c2nonc2c1[N+](=O)[O-] | -5.6 | 2.0 | 1.9 | 6.3 | 0.4 | 3.7
COc1ccc(O)c(/C=N/n2c(-c3ccco3)csc2=Nc2cccnc2)c1 | 2.9 | 3.4 | -4.7 | -15.0 | 0.3 | 28.3*
Nc1cccc2cc(-c3ccccc3)oc12 | -16.0 | 0.7 | 24.9* | -12.2 | -0.6 | -7.9
O=C1C(c2c(O)[nH]c3ccccc23)=Nc2ccccc21 | -12.6 | 2.7 | -0.5 | 2.4 | 0.0 | 2.6
C/C=C/c1c(F)c(F)c(Oc2ccc(C(=O)O)cc2)c(F)c1F | 8.1 | -0.1 | -4.2 | 21.8 | -0.1 | -3.3
